Rows were chosen to be rich in hits. Some 14% of all compounds tested hit in one or more screens of this group.
USP10 inh: human USP10 deubiquitinase inhibition | inhibition, % at 20 µM | purified USP10, Ub-rhodamine fluorescence, 60 min | Q14694 | hit rate 1.1% among 47,000
USP8 inh: blocks human USP8 ubiquitin-rhodamine cleavage; P40818; purified USP8, Ub-rhodamine cleavage fluorescence, 30 min; inhibition, % at 20 µM; hit rate 4.2% among 47,000
USP17 block: blocks human USP17 ubiquitin-rhodamine cleavage. inhibition, % at 50 µM. A8MUK1. hit rate 6.5% among 47,000. purified USP17, Ub-rhodamine cleavage fluorescence, 3 h
USP28 block: inhibitors of human USP28 deubiquitinase; Q96RU2; purified USP28, Ub-rhodamine cleavage fluorescence, 30 min; inhibition, % at 25 µM; hit rate 3% among 47,000
USP30 inh: blocks human USP30 ubiquitin-rhodamine cleavage; purified USP30, Ub-rhodamine cleavage fluorescence; inhibition, % at 25 µM; hit rate 5.3% among 47,000
Starred values were filed as active, the others as inactive; i = inactive; x = no result given. Cut-off read from the data, not from the text of the source: active = inhibition above about 30%; inactive = the rest.

SMILES	USP10 inh	USP8 inh	USP17 block	USP28 block	USP30 inh
Cc1noc(C)c1C1CCCN1C(=O)Nc1cccc(Cl)c1 (configuration not stated)	-0.9	-104.5	-19.4	-10.5	-7.1
CCCN1c2ccccc2NC2=C(C(=O)CC(c3ccccc3)C2)C1c1cccs1 (configuration not stated)	-4.6	24.0	-3.3	-0.1	-3.9
COc1ccc(OCC(=O)NCCC2=CCCCC2)c([N+](=O)[O-])c1	2.0	-96.3	-2.3	1.1	9.7
COc1cccc(NC(=O)c2cnc3c(c2)c(=O)n(C)c(=O)n3C)c1	8.4	18.1	21.6	41.1*	70.7*
COc1cc(OC)cc(-n2c(=O)c3sccc3n(CC(=O)c3ccc(Cl)cc3)c2=O)c1	8.7	-0.7	34.8*	11.3	30.4*
Cc1cc(N2CCN(c3ncccn3)CC2)nc2ccc(NC(=O)Cn3nc([N+](=O)[O-])c(Br)c3C)cc12	32.7*	29.5	64.5*	42.2*	68.0*
NS(=O)(=O)c1ccc(CCNc2ccn3nc(-c4ccccc4)cc3n2)cc1	2.2	-29.5	31.0*	-3.6	23.5
COc1ccc(CC(=O)Nc2nc3c(s2)CCC3)cc1	-0.7	23.2	12.6	22.1	-2.5
COc1ccc(C2C3=C(CC(C)(C)CC3=O)Nc3ccccc3N2C(=O)c2ccccc2)cc1 (configuration not stated)	-5.8	-1.0	35.3*	-6.9	-5.1
COc1ccccc1CNC(=O)c1oc(=O)c2ccccc2c1-c1ccc(C)cc1	13.0	10.4	21.4	25.1	39.8*
COc1ccnc2c1c(=O)n(CC(=O)NCc1ccccc1Cl)c(=O)n2C	-5.4	-0.3	12.8	3.5	41.5*
COc1cc2c(cc1OC)-c1cc(NCc3cc(OC)c(OC)c(OC)c3)nc(=O)n1CC2	-7.6	-23.1	x	1.0	-5.2
CCc1ccc(NS(=O)(=O)c2cc(-c3[nH]ncc3C(=O)N3CCCCC3)oc2C)cc1	-0.2	9.8	22.2	1.1	41.5*
O=C(Nc1cccnc1)c1ccc(Oc2ccccc2)cc1	3.5	1.6	-4.4	43.5*	19.3
COc1ccc(NC(=O)c2ccc3[nH]c4c(c3c2)CC(C)CC4)cc1 (configuration not stated)	4.5	26.5	31.5*	1.9	-3.2
O=C(c1cccc(F)c1)N1CCC(Nc2cccnc2)C1 (configuration not stated)	-4.2	24.9	-89.7	-148.2	i
CN(C)CCc1cc2c(c3c1ccc1ccccc13)OCO2	-2.0	7.9	16.6	74.7*	31.3*
COc1cccc(CN2CCCCC23Cc2ccccc2CNC3=O)c1 (configuration not stated)	2.1	-17.5	-18.2	-8.6	-43.3
c1cncc(CN(Cc2ccc3c(c2)CCO3)C2CC2)c1	0.0	11.8	11.2	5.3	8.1
CSc1cccc(NC(=O)C2C3C=CC4(O3)C2C(=O)N(CCc2ccccc2)C4C(=O)NC2CCCCC2)c1 (configuration not stated)	39.4*	56.8*	10.2	0.0	-1.0
Cc1cc(NCCC(=O)NCc2ccccc2F)n2nc(-c3cccnc3)nc2n1	-4.2	-5.1	3.0	4.8	11.3
Cc1ccc(C2=NC3(CCN(CC(=O)NCc4ccc(Cl)cc4)CC3)NC2=O)cc1C	-6.1	-86.5	-20.8	-11.8	-16.9
O=C(Nc1cc(F)ccc1F)c1cc(C2CC2)n2nccc2n1	-0.9	-7.7	0.8	-16.4	-18.2
CC(=O)c1cccc(NC(=O)c2ccc(-c3csc(C)n3)cc2)c1	-1.4	-0.1	52.8*	20.5	-50.2
O=C(COC(=O)c1ccc2c(=O)n3c(nc2c1)CCCCC3)NCC1CCCCC1	-2.5	7.2	54.9*	40.9*	64.5*
SMILES	USP10 inh	USP8 inh	USP17 block	USP28 block	USP30 inh
N#Cc1ccccc1OCC(=O)NCc1ccc2c(c1)OCO2	-2.0	-16.3	-12.6	-11.2	-20.3
COc1cccc(C(=O)Nc2nc(-c3nnn(-c4ccc(C)c(F)c4)c3C)ns2)c1	47.5*	55.7*	61.5*	64.3*	95.0*
Cc1cccc(N2CCN(S(=O)(=O)c3cc(-c4nnc(C5CC5)o4)co3)CC2)c1	-2.3	-30.0	-21.8	-21.9	-76.9
Cc1cccc(C(=O)Nc2cccc(SC(C(=O)Nc3ccc(O)c(C(=O)O)c3)c3ccccc3)c2)c1 (configuration not stated)	31.4*	87.9*	29.4	51.9*	6.1
O=C(/C=C1\NCCc2cc3c(cc21)OCCCO3)c1cccnc1	-3.0	0.8	2.9	10.1	-19.4
Cc1[nH]c2ccc(F)cc2c1CCNC(=O)c1cc2cc([N+](=O)[O-])ccc2oc1=O	6.8	-13.6	-32.4	1.8	14.4
O=C(NCc1ccc(F)cc1)Nc1cccc2ccccc12	1.7	70.8*	40.3*	17.1	39.6*
Cc1ccc(S(=O)(=O)CCC(=O)OCC(=O)c2cc(C)n(-c3ccc4c(c3)OCO4)c2C)cc1	5.8	57.9*	41.1*	17.7	2.9
O=C(Cc1cccc(F)c1)NCC(=O)Nc1nc2ccccc2[nH]1	4.5	-10.2	20.5	1.8	1.8
Cc1ccc(N2CC(c3nnc(NC(=O)CCc4ccccc4)s3)CC2=O)cc1 (configuration not stated)	25.9	55.8*	18.0	14.9	29.0
CCn1c(COc2ccc(Cl)c3cccnc23)nnc1SC(F)F	0.3	12.7	17.8	19.5	40.2*
Cc1nn(-c2nc3ccccc3n2C)c2c1C(c1ccsc1)CC(=O)N2 (configuration not stated)	3.2	-17.7	1.9	0.7	6.7
COc1ccc(Nc2cc(C(=O)NC3CCCC3)c3ccccc3n2)cc1OC	-7.1	15.4	7.0	-5.0	-32.6
O=C(Nc1ccc(N2CCCC2=O)cc1)c1ccc(COc2ccccc2)o1	-2.5	-7.5	-3.6	-0.4	-8.5
CC(=O)Nc1ccc(S(=O)(=O)NCc2ccc(C(=O)NCCc3ccc(Cl)cc3)cc2)cc1	17.4	4.5	17.0	91.8*	95.6*
COc1ccccc1NC(=O)Nc1ccc2sc(NC(=O)C3CCCCC3)nc2c1	12.0	9.5	-2.6	16.0	31.4*
O=C(NCCC1=CCCCC1)C1CN(C(=O)c2cnccn2)C1	-2.2	-23.8	-2.3	3.0	2.1
CC(C)(CNC(=O)c1cn(-c2ccccc2)nc1-c1ccccc1)N1CCOCC1	-0.6	7.3	2.2	1.0	11.3
CCc1noc(-c2cc(=O)n(CC(=O)Nc3ccccc3)c3ccccc23)n1	11.6	5.0	-6.8	-4.3	1.8
COc1cc(N2CC[C@@H]3[C@@H]2CCN3Cc2cccc(C#N)c2)ncn1	-1.6	-91.5	-17.2	-0.3	-7.5
O=C(NCCc1ccccn1)c1cn2ccnc(-c3ccc(F)cc3)c2n1	-2.6	2.0	21.3	3.7	55.9*
